From PubChem BioAssay (NCATS) come the findings set out here.

Molecules are shown by their SMILES. Values joined by “and” are separate entries in the source; they are usually repeats but may differ in a detail not shown here. Equal entries are not always repeated. Results filed as inconclusive are left out. Values without a mark were called inactive. Active and inactive are the calls of the source. Calls come from the whole dose curve; as a rule, active = well fitted curve in the direction sought with a large enough effect; inconclusive = small, poorly fitted or top-dose-only effect, or another doubt; inactive = no such curve, though single readings can be large; an effect the other way counts as inactive or inconclusive.

Sequence of Furin (Homo sapiens) (P09958 whole entry, looked up): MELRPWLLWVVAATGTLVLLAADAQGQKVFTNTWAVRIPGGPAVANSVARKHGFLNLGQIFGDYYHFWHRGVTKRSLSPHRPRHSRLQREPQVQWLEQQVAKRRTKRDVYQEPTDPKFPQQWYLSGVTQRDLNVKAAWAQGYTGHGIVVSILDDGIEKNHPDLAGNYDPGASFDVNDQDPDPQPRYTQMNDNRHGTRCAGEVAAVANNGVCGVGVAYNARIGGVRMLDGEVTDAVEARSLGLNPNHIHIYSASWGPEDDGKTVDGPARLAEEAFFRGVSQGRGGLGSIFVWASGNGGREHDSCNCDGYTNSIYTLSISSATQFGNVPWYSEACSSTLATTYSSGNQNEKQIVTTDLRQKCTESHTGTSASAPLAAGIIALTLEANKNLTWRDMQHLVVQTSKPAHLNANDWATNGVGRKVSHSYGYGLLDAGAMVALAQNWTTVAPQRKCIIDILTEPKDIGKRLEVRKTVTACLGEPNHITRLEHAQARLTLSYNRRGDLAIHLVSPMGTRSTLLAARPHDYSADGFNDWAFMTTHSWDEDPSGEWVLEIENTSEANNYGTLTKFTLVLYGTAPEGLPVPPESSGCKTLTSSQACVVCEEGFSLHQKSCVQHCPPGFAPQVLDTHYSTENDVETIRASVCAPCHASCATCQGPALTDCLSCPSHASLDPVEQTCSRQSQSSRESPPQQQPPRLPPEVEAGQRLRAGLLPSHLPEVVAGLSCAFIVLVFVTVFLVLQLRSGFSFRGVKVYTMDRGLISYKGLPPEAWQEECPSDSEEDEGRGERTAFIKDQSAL

For one experiment, the target named is Furin (Homo sapiens) (UniProt P09958). The experiment can be described thus: Furin counterscreen qHTS for Zika virus inhibitors (AID 1347149).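 For activity change, negative = inhibition: purified recombinant full-length human furin enzyme at 5 nM; fluorescence gain from furin cutting a BOC-RVRR-AMC peptide substrate over 15 min; top concentration of the series differs between compounds; plate controls were no-inhibitor control for no effect and no-enzyme control for full effect.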 Note: nearly all actives have a fitted effect of over 70% in size. Note: potency is the fitted concentration of half-maximal effect. The settings on record: furin enzymatic counterscreen, fluorogenic substrate; series mostly up to 57.5 µM; activity change, negative = inhibition: at the top concentration. The method, boiled down:
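Fluorogenic cleavage of BOC-RVRR-AMC (2 microM final, Km ~15 µM) was monitored (ex 340, em 450 nm) at 37C after 15 min RT preincubation of 5 nM furin with compounds in HEPES pH 7.0 buffer with CaCl2 and Triton X-100. Percent inhibition was fitted to a 4-parameter Hill curve.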
Regarding `O[C@@H](c1cc(C(F)(F)F)nc2c(C(F)(F)F)cccc12)[C@H]1CCCCN1`, the “activity change, negative = inhibition” value was 0.711%.

As to `C=C1c2cccc(O)c2C(O)=C2C(=O)[C@]3(O)C(O)=C(C(N)=O)C(=O)[C@@H](N(C)C)[C@@H]3[C@@H](O)[C@H]12`, the Potency is 8.55 µM (active).

As for `CC(C)=CCOc1ccc(/C=C/C(=O)c2ccc(OCC=C(C)C)cc2OCC(=O)O)cc1`, the Potency was 66.3 µM (active).

As for `C[C@H]1O[C@@H](O[C@H]2CC[C@@]3(C)[C@H](CC[C@@H]4[C@@H]3C[C@@H](O)[C@]3(C)[C@@H](C5=CC(=O)OC5)CC[C@]43O)C2)C[C@H](O)[C@@H]1O[C@H]1C[C@H](O)[C@H](O[C@H]2C[C@H](O)[C@H](O[C@@H]3O[C@H](CO)[C@@H](O)[C@H](O)[C@H]3O)[C@@H](C)O2)[C@@H](C)O1`, the “activity change, negative = inhibition” value was -7.39%.

On to `CCC(CC)(CC(=O)Nc1cccc(/C=C/c2nc(C3CCC3)cs2)c1)C(=O)O`, for which the Potency is 21.5 µM (active).

As to `CC1(COc2ccc(CC3SC(=O)NC3=O)cc2)CCCCC1` (configuration not stated), the “activity change, negative = inhibition” value is 2.2%.

Consider `CCc1oc2ccccc2c1C(=O)c1cc(Br)c(O)c(Br)c1`, for which the Potency was 24.1 µM (active).

The subject of another experiment is Zika virus NS2B-NS3 protease (unlinked). The experiment can be described thus: Optimization of GU AMC qHTS for Zika virus inhibitors: Unlinked NS2B-NS3 protease assay (AID 1347151).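 Note: 0% = no-inhibitor control and -100% = no-enzyme control; nearly all actives have a fitted effect of over 80% in size.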 The settings on record: recombinant ZIKV NS2B-NS3 protease, fluorogenic AMC substrate; series mostly up to 52.5 µM; activity change, negative = inhibition: at the top concentration. The text has this:
Avindra Nath, Ph.D., National Institute of Neurological Disorders and Stroke (NINDS), Bethesda, MD
Radhakrishnan Padmanabhan, Ph.D., Georgetown University (GU), Washington D.C.
Zika Virus causes congenital defects, including microcephaly and is associated with Guillain-Barre syndrome, eningoencephalitis and myelitis in infected adult. […] Using a target-based approach, we hope to establish a screening paradigm to uncover novel, cell-active NS2B-NS3 protease (Zika Virus) specific inhibitors from NCATS' collection of small molecules using qHTS.
Early Translation Branch (ETB)
National Center for Advancing Translational Sciences (NCATS), Rockville, MD
National Institute of Health (NIH), Bethesda, Maryland
Padmanabhan lab provided the NS2B hydrophilic domain and NS3 protease domain in a noncovalent complex used for the unlinked assay. Control compound aprotinin is obtained from Thermo Scientific (#78432; Waltham, Massachusetts). NS2B-NS3 AMC substrate (Bz-Nle-Lys-Arg-Arg-AMC; Nle-KRR-AMC) purchased from Bachem (#I-1995; Torrance, CA). Ac-VKTGKR-AMC purchased from Genscript or Bachem, Ac-FAAGKR-AMC purchased from Genscript, Ac-GLVKRR-AMC purchased from Genscript, Ac-LKKR-AMC purchased from Genscript.
GU AMC unlinked NS2B-NS3 protease qHTS protocol:
Briefly, 3 microL of Zika virus unlinked NS2B-NS3 protease (25 nM for linked final concentration), in assay buffer (10 mM Tris-HCl pH 8.0 with 0.01% Tween 20) was dispensed into a 1,536-well solid-bottom black plate (Greiner Bio One, Monroe, NC). Twenty-three nL of compounds (final concentration range 7.28 nM to 114 microM) or control Aprotinin (final concentration range 3.47 nM to 114 microM) were transferred via Wako Pin-tool (Wako Automation, Richmond, VA). […] Plates were then read immediately on a ViewLux High-throughput CCD imager (PerkinElmer, Waltham, MA) equipped with standard UV fluorescence optics (340(30) nm excitation, 450(20) nm emission) then incubated (room temperature, protected from light) for 15 minutes (~20% conversion). The change in fluorescence intensity over the 15-minute reaction period was normalized against no-inhibitor and no-enzyme controls and the resulting percent inhibition data were fitted to a 4-parameter Hill equation. Aprotinin was used as the intraplate control.
As for `CC(C)(C)NC[C@H](O)COc1nsnc1N1CCOCC1`, the “activity change, negative = inhibition” value was 2.83%.

Regarding `CCOC(=O)[C@H](CCc1ccccc1)N[C@@H](C)C(=O)N1[C@H](C(=O)O)C[C@H]2CCCC[C@@H]21`, the “activity change, negative = inhibition” value was -1%.

With `CN=C(N)NCCC[C@H](N)C(=O)O`, the “activity change, negative = inhibition” value is 0.641%.

As to `NC(N)=NCc1cccc(I)c1`, the “activity change, negative = inhibition” value is 2.12%.

In the case of `O[C@@H](c1cc(C(F)(F)F)nc2c(C(F)(F)F)cccc12)[C@H]1CCCCN1`, the “activity change, negative = inhibition” value was 24.6%.

On to `C[C@H]1O[C@@H](O[C@H]2CC[C@@]3(C)[C@H](CC[C@@H]4[C@@H]3C[C@@H](O)[C@]3(C)[C@@H](C5=CC(=O)OC5)CC[C@]43O)C2)C[C@H](O)[C@@H]1O[C@H]1C[C@H](O)[C@H](O[C@H]2C[C@H](O)[C@H](O[C@@H]3O[C@H](CO)[C@@H](O)[C@H](O)[C@H]3O)[C@@H](C)O2)[C@@H](C)O1`, for which the “activity change, negative = inhibition” value is -8.03%.

The subject of the next experiment is Zika virus NS2B-NS3 protease (linked construct). Kind of experiment: Confirmatory screen NINDS AMC qHTS for Zika virus inhibitors (AID 1347152). Note: potency is the fitted concentration of half-maximal effect; nearly all actives have a fitted effect of over 70% in size. The settings on record: Purified linked NS2B-NS3, AMC substrate fluorescence. The method, boiled down:
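Enzyme (1 nM, linked construct) was preincubated with compound for 15 minutes at room temperature in 10 mM Tris-HCl pH 8.0 with 0.01% Tween 20. Bz-Nle-Lys-Arg-Arg-AMC was then added to 10 microM, and AMC fluorescence was recorded immediately and after 15 minutes.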
Turning to `CCC(CC)(CC(=O)Nc1cccc(/C=C/c2nc(C3CCC3)cs2)c1)C(=O)O`, the Potency is 24.1 µM (active).

As for `CC1(COc2ccc(CC3SC(=O)NC3=O)cc2)CCCCC1` (configuration not stated), the Potency is 19.2 µM (active).

In the case of `CCc1oc2ccccc2c1C(=O)c1cc(Br)c(O)c(Br)c1`, the Potency is 9.61 µM (active).

For the next experiment, the system named is Zika virus NS2B-NS3 protease (unlinked complex). The experiment can be described thus: Confirmatory screen GU AMC qHTS for Zika virus inhibitors (AID 1347153).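 Note: enzyme at 25 nM with substrate at 10 µM below its Km of 18.3 µM; potency is the fitted concentration of half-maximal effect; nearly all actives have a fitted effect of over 70% in size.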 The settings on record: Recombinant NS2B-NS3 protease, AMC substrate fluorescence. In short, it runs like this:
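Noncovalent NS2B hydrophilic domain/NS3 protease complex (25 nM) in 10 mM Tris-HCl pH 8.0, 0.01% Tween 20 was preincubated 15 min at room temperature with compounds. Then 10 µM AMC substrate (Km 18.3 µM) was added; fluorescence was read over 15 min and fitted to a 4-parameter Hill equation.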
As to `C=C1c2cccc(O)c2C(O)=C2C(=O)[C@]3(O)C(O)=C(C(N)=O)C(=O)[C@@H](N(C)C)[C@@H]3[C@@H](O)[C@H]12`, the Potency is 19.2 µM (active).

As to `CC1(COc2ccc(CC3SC(=O)NC3=O)cc2)CCCCC1` (configuration not stated), the Potency is 21.5 µM (active).

For `CCc1oc2ccccc2c1C(=O)c1cc(Br)c(O)c(Br)c1`, the Potency is 17.1 µM (active).

The subject of the next experiment is Zika virus NS2B-NS3 protease. Kind of experiment: Primary screen GU AMC qHTS for Zika virus inhibitors (AID 1347154).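 For activity change, negative = inhibition: 0% = no-inhibitor control and -100% = no-enzyme control.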 Note: nearly all actives have a fitted effect of over 70% in size. Note: potency is the fitted concentration of half-maximal effect. The note with it: Zika NS2B-NS3 unlinked protease, AMC fluorogenic substrate; series mostly up to 54.1 µM; activity change, negative = inhibition: at the top concentration. In short, it runs like this:
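Unlinked Zika NS2B hydrophilic domain–NS3 protease complex at 25 nM in 10 mM Tris-HCl pH 8.0, 0.01% Tween 20, with an AMC peptide substrate. Fluorescence change (340/450 nm) over 15 min at room temperature, normalized to controls, fitted to 4-parameter Hill.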
As to `CCN1/C(=C/C=C/c2sc3ccccc3[n+]2CC)Sc2ccccc21`, the “activity change, negative = inhibition” value is 0.676% [at 25.8 µM].

Turning to `O=C(CCCN1CC=C(n2c(=O)[nH]c3ccccc32)CC1)c1ccc(F)cc1`, the “activity change, negative = inhibition” value is -3.37%.

With `Cc1cc(CC(=O)O)c(C)n1-c1ccc(Cl)cc1`, the “activity change, negative = inhibition” value is -12.2%.

`CC(C)(C)NC[C@H](O)COc1nsnc1N1CCOCC1`: the Potency result was “inactive”.

Consider `CCCCCCCCCCCCOCCOCCOCCOCCOCCOCCOCCOCCOCCO`, for which the “activity change, negative = inhibition” value was -4.14%.

On to `O=C(Oc1cccc2cccnc12)c1ccccc1`, for which the “activity change, negative = inhibition” value was 1.68%.

For the molecule `CCCCCCCCCCCCCC(=O)OC(C)C`, the “activity change, negative = inhibition” value is -1.37%.

For the molecule `CN=C(N)NCCC[C@H](N)C(=O)O`, the “activity change, negative = inhibition” value was 4.95%.

For `C[C@H]1[C@H]2CC[C@H]3[C@@H]4CC=C5C[C@@H](N(C)C)CC[C@]5(C)[C@H]4CC[C@]23CN1C`, the “activity change, negative = inhibition” value is 3.6%.

Turning to `COc1ccc(C(=O)c2ccccc2)c(O)c1`, the “activity change, negative = inhibition” value was -0.694%.

Consider `CN(C)C(=O)Nc1ccc(Cl)c(Cl)c1`, for which the “activity change, negative = inhibition” value was -1.31%.

In the case of `Nc1nc(Cl)nc2c1ncn2[C@@H]1O[C@H](CO)[C@@H](O)[C@@H]1F`, the “activity change, negative = inhibition” value was 1%.

Consider `C[C@@]12C(=O)OC(=O)[C@]1(C)C1CCC2O1`, for which the “activity change, negative = inhibition” value is 1.31%.

In the case of `O=C(Nc1ccc([N+](=O)[O-])cc1)Nc1ccc([N+](=O)[O-])cc1`, the “activity change, negative = inhibition” value is -7.28%.

In the case of `CC(C(=O)O)c1cccc(Oc2ccccc2)c1` (configuration not stated), the “activity change, negative = inhibition” value is 13.3%.

Consider `COc1ccc(/C=N/NC(=O)c2ccncc2)cc1OC`, for which the “activity change, negative = inhibition” value was 1.1%.

For `O[C@@H](c1cc(C(F)(F)F)nc2c(C(F)(F)F)cccc12)[C@H]1CCCCN1`, the “activity change, negative = inhibition” value was -8.76%.

With `C=C1c2cccc(O)c2C(O)=C2C(=O)[C@]3(O)C(O)=C(C(N)=O)C(=O)[C@@H](N(C)C)[C@@H]3[C@@H](O)[C@H]12`, the Potency is 3.98 µM (active) and 2.99 µM (active).

As for `Cc1c(-c2ccccc2)oc2c(C(=O)OCCN3CCCCC3)cccc2c1=O`, the “activity change, negative = inhibition” value is 0.8%.

Take `O=[N+]([O-])c1ccc(/C=N\O)o1`: the “activity change, negative = inhibition” value was -4.64%.

In the case of `CCN[C@@H]1C[C@H](N)[C@@H](OC2OC(CN)=CCC2N)[C@H](O)[C@H]1O[C@H]1OC[C@](C)(O)[C@H](NC)[C@H]1O` (some centres not stated), the activity change, negative = inhibition is -3.5% [at 0.59 µM].

For the molecule `Cn1c(=O)c2[nH]c(Br)nc2n(C)c1=O`, the “activity change, negative = inhibition” value was 3.74%.

Turning to `C[C@H]1O[C@@H](O[C@H]2CC[C@@]3(C)[C@H](CC[C@@H]4[C@@H]3C[C@@H](O)[C@]3(C)[C@@H](C5=CC(=O)OC5)CC[C@]43O)C2)C[C@H](O)[C@@H]1O[C@H]1C[C@H](O)[C@H](O[C@H]2C[C@H](O)[C@H](O[C@@H]3O[C@H](CO)[C@@H](O)[C@H](O)[C@H]3O)[C@@H](C)O2)[C@@H](C)O1`, the “activity change, negative = inhibition” value is -6.38%.

Regarding `O=C(CN1CCN(Cc2ccc3c(c2)OCO3)CC1)N1c2ccccc2Sc2ccccc21`, the “activity change, negative = inhibition” value was -6.04%.

Consider `C=C[C@@]1(C)CC(=O)[C@]2(O)[C@@]3(C)[C@@H](O)CCC(C)(C)[C@@H]3[C@H](O)[C@H](OC(C)=O)[C@@]2(C)O1`, for which the “activity change, negative = inhibition” value is -3.91%.

On to `CCC(CC)(CC(=O)Nc1cccc(/C=C/c2nc(C3CCC3)cs2)c1)C(=O)O`, for which the “activity change, negative = inhibition” value is -20.8%.

As for `CC1(COc2ccc(CC3SC(=O)NC3=O)cc2)CCCCC1` (configuration not stated), the activity change, negative = inhibition was 6.2% [at 6.83 µM].

Take `C[C@@H](O)[C@H]1C(=O)N2C(C(=O)O)=C([C@H]3CCCO3)S[C@H]12`: the “activity change, negative = inhibition” value is 9.91%.

As for `NC(=S)N/N=C/c1cccnc1`, the “activity change, negative = inhibition” value is -3.47%.

With `CCc1oc2ccccc2c1C(=O)c1cc(Br)c(O)c(Br)c1`, the Potency is 10.6 µM (active).

`CC(C)Cc1ccc(CC(=O)O)cc1`: the “activity change, negative = inhibition” value is -9.15%.

For the molecule `CCN(CC)CCOc1ccc2c(c1)C(=O)c1cc(OCCN(CC)CC)ccc1-2`, the “activity change, negative = inhibition” value was -2.91%.

For the molecule `CC[C@H](c1ccc(O)cc1)[C@@H](CC)c1ccc(O)cc1`, the “activity change, negative = inhibition” value is -19.8%.
